# Source: PubChem BioAssay (several laboratories)
# This is a sample that favours compounds with a hit; in the whole collection about 1.8% have one here.
# Rtt109 Vps75: C. albicans Rtt109 histone acetyltransferase inhibition. purified Rtt109/Vps75, ThioGlo CoA-SH fluorescence, 4 h. inhibition, % at 34.9 µM. 0.16% of 330,000 active. AID 540336;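 active = inhibition of at least 50% in every replicate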
# HTR2A ag: activates the mouse 5-HT2A serotonin receptor. AID 624169. 0.66% of 360,000 active. P35363. CHO-K1 mHTR2A beta-arrestin complementation, luminescence; percent of 30 µM serotonin response. activation, % at 7.6 µM;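 active = activation above a run cutoff, the mean activation of all tested compounds plus 3 SD, cut at about 14% in these data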;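 note: 0% = plate median of compound wells and 100% = 30 µM serotonin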
# NOD2 RIPK2 PPI: blocks binding of human NOD2 to RIPK2. inhibition, % at 4.98 µM. 0.38% of 360,000 active. CHO BLA complementation NOD2-RIPK2, CCF4 ratio; in the data active = inhibition above about 21%;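 note: 0% = vehicle only and 100% = reference blocker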
# Target sequence (O43353 whole entry, looked up): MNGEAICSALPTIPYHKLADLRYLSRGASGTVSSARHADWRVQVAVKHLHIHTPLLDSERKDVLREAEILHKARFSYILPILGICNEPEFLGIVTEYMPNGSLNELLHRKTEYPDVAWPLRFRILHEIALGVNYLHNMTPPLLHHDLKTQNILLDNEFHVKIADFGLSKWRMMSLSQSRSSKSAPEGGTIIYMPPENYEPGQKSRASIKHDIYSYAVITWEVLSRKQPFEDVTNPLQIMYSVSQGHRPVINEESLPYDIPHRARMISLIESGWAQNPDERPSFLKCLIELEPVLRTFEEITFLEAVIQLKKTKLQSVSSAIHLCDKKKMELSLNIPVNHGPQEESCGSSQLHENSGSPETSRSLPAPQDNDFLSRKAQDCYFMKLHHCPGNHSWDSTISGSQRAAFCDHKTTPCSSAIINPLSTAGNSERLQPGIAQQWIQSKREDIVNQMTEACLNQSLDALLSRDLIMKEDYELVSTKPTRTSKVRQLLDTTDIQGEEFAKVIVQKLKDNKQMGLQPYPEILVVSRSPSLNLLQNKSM
# TLR4 MyD88 comp: inhibitors of human TLR4-MyD88 binding. O00206+Q99836. HeLa CL3-4 TLR4/MyD88 BLA complementation, FRET ratio. inhibition, % at 8.4 µM. 0.18% of 200,000 active. AID 861; in the data active = inhibition above about 25%;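 note: 0% = vehicle and 100% = reference inhibitor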
# TLR9-MyD88 block: inhibitors of human TLR9-MyD88 binding; Q9NR96+Q99836; CHO BLA complementation TLR9-MyD88, CCF4 FRET ratio; inhibition, % at 4.98 µM; 0.21% of 340,000 active;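 active = inhibition above the mean over all tested compounds plus 3 SD, cut at about 21% in these data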;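 note: 0% = DMSO only wells and 100% = clavulanate BLA inhibitor control wells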
# LANA-H2B inh: blocks KSHV LANA binding to histone H2A/H2B; Q9QR71; cell-free LANA-H2A/H2B peptide, fluorescence polarization; inhibition, % (test concentration not listed); 0.6% of 320,000 active; AID 2629; in the data active = inhibition mostly above about 10%, no sharp cut-off; inactive = mostly below about 6.7%
# TLR4 MyD88 cnf: TLR4-MyD88 interaction inhibition confirmed. HeLa CL3-4 BLA complementation, CCF4 FRET ratio. inhibition, % at 8.4 µM. AID 941. shares compounds with TLR4 MyD88 comp. 50% of 350 active;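 active = mean inhibition across three repeat runs above about 25% carried over from the earlier screen, limit read from the data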;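 note: plate controls were DMSO only for no effect and clavulanic acid blocking BLA at full dose for full effect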
# BLA inhibitor ct: beta-lactamase inhibition flagged in TLR4-MyD88 counter-screen; shares compounds with TLR4 MyD88 comp; 63% of 350 active; HeLa BLA reporter, CCF4 FRET ratio; inhibition, % at 8.4 µM; AID 1237;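 active = mean inhibition over three repeats above about 26% taken from the earlier screen, limit read from the data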;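 note: HeLa cells stably expressing beta-lactamase reporter as counterscreen for TLR4-MyD88 inhibitors; 0% = DMSO and 100% = clavulanic acid full inhibition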
# TLR9-MyD88 conf: confirmation of human TLR9-MyD88 binding inhibitors | shares compounds with TLR9-MyD88 block | CHO TLR9/MyD88 BLA complementation, CCF4 FRET ratio | inhibition, % at 4.98 µM | 51% of 680 active | AID 540250;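 active = mean inhibition across three repeats above about 21% taken from the earlier screen, limit read from the data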;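 note: blue over green emission ratio reports constitutive TLR9 MyD88 association via BLA complementation; 0% = DMSO vehicle wells and 100% = clavulanate BLA inhibitor wells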
# BLA counter: counter-screen for TLR9-MyD88 inhibitors: non-selective beta-lactamase inhibitors; inhibition, % at 4.98 µM; AID 540251; CHO-BLA cells, CCF4 FRET ratio, BLA reporter; shares compounds with TLR9-MyD88 block; 7% of 680 active;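 active = mean inhibition above a 50% cutoff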;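 note: counterscreen of TLR9-MyD88 hits on CMV-driven BLA in CHO-K1 cells; 0% = DMSO alone and 100% = clavulanate blocking BLA; higher means less blue over green ratio so more BLA blockade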
# TLR9 CHO cytotox: counter-screen for TLR9-MyD88 inhibitors: cytotoxicity in CHO cells; shares compounds with TLR9-MyD88 block; luminescence; inhibition, % at 4.98 µM; 39% of 680 active; in the data active = inhibition above about 11%
# Numbers without * were called inactive; i = inactive; nt = no result given.
SMILES,Rtt109 Vps75,HTR2A ag,NOD2 RIPK2 PPI,TLR4 MyD88 comp,TLR9-MyD88 block,LANA-H2B inh,TLR4 MyD88 cnf,BLA inhibitor ct,others
O=[N+]([O-])c1ccc(N/N=C/c2ccc(OCc3cccc4ccccc34)cc2)nc1,-4,6,0,35*,16,5,47*,82*,
O=c1c(-c2ccco2)nc2ccccc2n1C(c1ccccc1)c1nc2ccccc2[nH]1 (stereo unspecified),nt,-2,-5,nt,nt,nt,nt,nt,
COc1ccc2[nH]cc(CCNC(=O)/C=C/[C@H]3O[C@@H](n4cc(C)c(=O)[nH]c4=O)C[C@@H]3O)c2c1,nt,0,-16,nt,nt,nt,nt,nt,
O=C(Cn1cc([N+](=O)[O-])cn1)N1CCCc2ccccc21,0,-5,0,-16,-6,1,nt,nt,
CS(=O)(=O)Nc1nc2n(n1)C(c1ccccc1)C=C(c1ccc(Br)cc1)N2 (stereo unspecified),-456,1,47*,17,37*,14,nt,nt,TLR9-MyD88 conf=8;BLA counter=9;TLR9 CHO cytotox=2
Cc1ccc(S(=O)(=O)N[C@H](C(=O)Oc2ccc3c(C(F)(F)F)cc(=O)oc3c2)c2ccccc2)cc1,i,3,58*,32*,55*,-2,43*,56*,TLR9-MyD88 conf=33*;BLA counter=40;TLR9 CHO cytotox=-1
O=C(Nc1nccs1)c1cccc(N2C(=O)c3cccc4c([N+](=O)[O-])ccc(c34)C2=O)c1,6,3,-4,28*,0,-3,21,32*,
COc1ccccc1NC(=O)c1sc2nc(-c3ccco3)ccc2c1N,-1,0,34*,26*,42*,3,21,51*,TLR9-MyD88 conf=34*;BLA counter=34;TLR9 CHO cytotox=3
Cc1ccc(C(=O)NCc2ccccc2CN2CCCC2)cc1S(=O)(=O)N1CCOCC1,2,-10,-1,nt,-14,-8,nt,nt,
CC(=O)Nc1ccc(S(=O)(=O)Nc2ccccc2N2CCOCC2)cc1,5,4,-21,nt,-12,-7,nt,nt,
O=C(NC(=S)Nn1cnc2c(cnn2-c2ccccc2)c1=O)c1ccc(Oc2ccccc2)cc1,-1,-2,-4,-5,-13,0,nt,nt,
CCSc1ncc(/C=N/Nc2ccc([N+](=O)[O-])cc2)n1C,6,-6,14,44*,8,3,33*,55*,
O=C(c1cc2ccccn2n1)N1CCCC1,nt,nt,nt,-9,nt,nt,nt,nt,
CC(C)(C)C(=O)NC(=S)NNC(=O)c1sc2ccccc2c1Cl,6,2,-14,-11,30*,-5,nt,nt,TLR9-MyD88 conf=9;BLA counter=25;TLR9 CHO cytotox=47*
CC(C)(C)c1ccc(-n2nc(C#N)c(Cl)cc2=O)cc1,-13,-5,72*,42*,nt,nt,30*,-2,
CC(C)CNC(=S)NC(=O)c1csc([N+](=O)[O-])c1,-29,-2,6,nt,-5,0,nt,nt,
O=C(CSc1nc2scc(-c3ccco3)c2c(=O)n1-c1ccccc1)N1CCOCC1,8,-1,2,30*,-6,2,2,9,
CC[C@H](C)/C=C(C)/C=C/C1=CC2=CC(=O)[C@]3(C)OC(=O)[C@@H](C(C)=O)[C@@H]3C2=CO1,-68,-2,19,33*,32*,5,19,48*,TLR9-MyD88 conf=27*;BLA counter=30;TLR9 CHO cytotox=1
COc1ccc(C2C=C(c3ccccc3)Nc3nc(CCCO)nn32)cc1 (stereo unspecified),nt,nt,nt,26*,nt,0,26*,38*,
C[C@@H]1CN([C@@H](C)CO)C(=O)CCCn2nncc2CO[C@H]1CN(C)S(=O)(=O)c1ccccc1F,nt,1,-2,nt,-5,nt,nt,nt,
CN1CCN(Cn2cc(/C=C/C(=O)c3ccccc3)c3ccccc32)CC1,-2,-3,33*,28*,23*,-4,16,34*,
COCc1cc(C)c2c(N)c(C#N)sc2n1,-4,3,-7,-3,1,-8,nt,nt,
CN1/C(=C/C(=O)c2nc(S(C)(=O)=O)ncc2Cl)C(C)(C)c2ccccc21,35,-11,70*,36*,44*,4,29*,18,TLR9-MyD88 conf=46*;BLA counter=25;TLR9 CHO cytotox=99*
CCN(CC)c1ccc(C=NNc2ccc([N+](=O)[O-])cn2)cc1,-6,2,14,nt,22*,nt,nt,nt,TLR9-MyD88 conf=38*;BLA counter=39;TLR9 CHO cytotox=3
COc1ccc(NC(=O)c2sccc2-n2cccc2)cc1,-2,5,-11,-22,19,-4,nt,nt,
CC1C/C(=C/c2cccn2C)C(=O)/C(=C/c2cccn2C)C1 (stereo unspecified),7,-2,-4,55*,37*,-43,32*,61*,TLR9-MyD88 conf=41*;BLA counter=40;TLR9 CHO cytotox=1
O=C(N/N=C/c1ccccc1F)c1cc2c(ccc3ccccc32)o1,-8,-4,-12,nt,-8,3,nt,nt,
Cc1ccc(S(=O)(=O)N2CCOCC2)cc1NC(=O)CNCc1ccc(Cl)cc1Cl,-4,-1,10,nt,10,-3,nt,nt,
